MEKK2mut PB1 HTS: signal of MEK5 binding to mutant human MEKK2 PB1 domain; bead flow cytometry, Alexa488-MEK5 binding to MEKK2 mutant; percent response, % at 10 µM; actives 0.35% (n = 290,000); in the data active = percent response above about 24%, passing the limit was not always enough
Pf gamet viab: kills late stage P. falciparum gametocytes | P. falciparum stage V gametocytes, ATP luminescence, 24 h | inhibition, % at 10.9 µM | actives 0.065% (n = 150,000) | AID 743093;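 active = inhibition above the mean plus 3 SD of compounds within the control limits, set per campaign, cut at about 38% in these data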;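 also: 0% = DMSO wells and 100% = medium only without gametocytes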
MEKK3 PB1 HTS: MEKK3-MEK5 PB1 interaction, increase or decrease; Q99759; bead-based flow cytometry, Alexa488-MEK5 binding to MEKK3; actives lie on both sides; 0 = blocked by unlabeled MEK5, 100 = vehicle; binding response (% of control), % at 10 µM; actives 1.4% (n = 290,000);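 active = binding response more than 3 SD above or below the average of its plate-row segment, actives on both sides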;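 also: Alexa488 bead fluorescence after subtracting the streptavidin-only scavenger bead signal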
Target sequence (Q99759 whole entry, looked up): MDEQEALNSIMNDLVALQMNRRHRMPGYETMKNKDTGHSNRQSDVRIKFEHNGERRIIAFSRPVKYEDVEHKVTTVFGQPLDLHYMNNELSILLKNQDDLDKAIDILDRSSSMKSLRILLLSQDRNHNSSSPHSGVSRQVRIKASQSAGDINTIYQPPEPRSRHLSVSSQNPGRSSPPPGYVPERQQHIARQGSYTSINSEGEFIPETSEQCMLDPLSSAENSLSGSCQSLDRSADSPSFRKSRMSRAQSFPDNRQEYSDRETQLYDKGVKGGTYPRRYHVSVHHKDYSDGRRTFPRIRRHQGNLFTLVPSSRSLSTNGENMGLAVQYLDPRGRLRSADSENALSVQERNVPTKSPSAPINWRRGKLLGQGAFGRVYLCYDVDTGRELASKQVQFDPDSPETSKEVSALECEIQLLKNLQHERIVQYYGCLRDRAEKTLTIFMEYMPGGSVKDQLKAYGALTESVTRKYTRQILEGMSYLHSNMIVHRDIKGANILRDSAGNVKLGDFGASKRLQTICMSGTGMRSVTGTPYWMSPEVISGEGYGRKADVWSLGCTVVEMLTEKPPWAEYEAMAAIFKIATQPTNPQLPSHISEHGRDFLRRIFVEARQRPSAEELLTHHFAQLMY
MEKK2 WT-MEK5: raises or lowers MEK5 binding to wildtype human MEKK2 PB1 domain. binding response (% of control), % at 10 µM. actives 1.1% (n = 290,000). bead flow cytometry, Alexa488-MEK5 binding to MEKK2 WT; actives lie on both sides. Q9Y2U5; in the data active = binding response below about 67% or above about 130%
Arbovirus anti: blocks arbovirus infection; arbovirus infection cell-based antiviral screen; inhibition, % at 10 µM; actives 0.37% (n = 200,000); in the data active = inhibition above about 30%
MEKK2wt confirm: raises or lowers MEK5 binding to wildtype human MEKK2, retest; shares compounds with MEKK3 PB1 HTS; bead flow cytometry, Alexa488-MEK5 binding to MEKK2 WT; actives lie on both sides; binding response (% of control), % at 10 µM; actives 2.4% (n = 5,900); in the data active = binding response below about 16% or above about 210%; inactive = in between
MEKK2mut confirm: signal of MEK5 binding to mutant human MEKK2, retest | shares compounds with MEKK3 PB1 HTS | bead flow cytometry, Alexa488-MEK5 binding to MEKK2 mutant | percent response, % at 10 µM | actives 2% (n = 5,900); in the data active = percent response mostly above about 71%, no sharp cut-off; inactive = mostly below about 38%;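 also: higher means compound restores mutant binding toward wildtype level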
MEKK3 confirm: MEKK3-MEK5 PB1 inhibition, single concentration confirmation | shares compounds with MEKK3 PB1 HTS | bead flow cytometry, Alexa488-MEK5 binding to MEKK3; stronger effect = lower value | binding response (% of control), % at 10 µM | actives 1.8% (n = 5,900);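 active = binding response below 72% of control, or above a set upper limit, though filed actives all read lower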;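 also: 100% = DMSO only wells and 0% = binding blocked by excess unlabeled MEK5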
* marks the source's active call; other numbers are inactive results; . = no result shown; [ ] = remark or other dose. Shown are actives, neighbours in structure and some others; about 2.4% of the full set was active somewhere.

SMILES	MEKK2mut PB1 HTS	Pf gamet viab	MEKK3 PB1 HTS	MEKK2 WT-MEK5	Arbovirus anti	MEKK2wt confirm	MEKK2mut confirm	MEKK3 confirm
Cc1cccc(OCc2nnc(SCC(=O)N3c4ccccc4CC3C)n2C)c1C (centres undefined)	4.0	23.1	109.0	103.0	-20.0	.	.	.
COCCOC(=O)c1c(C)oc2ccc(NS(=O)(=O)c3ccccc3)cc12	0.0	17.1	100.0	98.0	-3.6	.	.	.
CC1CCCN(Cc2csc(N)n2)C1 (centres undefined)	-4.0	-3.0	99.0	96.0	-2.8	.	.	.
CS(=O)(=O)N1CCc2cc(C(=O)N3CCCC3)ccc21	1.0	-11.0	132.0*	119.0	5.7	97.0	-4.0	104.0
CCOC(=O)Cn1c(=N)n(CCOc2ccc3ccccc3c2)c2ccccc21	19.0	.	105.0	146.0*	-6.5	150.0	23.0	104.0
COc1ccc(/C=C/c2noc(-c3ccccc3O)n2)cc1	0.0	7.5	131.0*	106.0	-13.4	94.0	0.0	98.0
COc1cc(C(=O)Nc2ccc(N3CCN(C(=O)c4ccc(C)cc4)CC3)cc2)cc(OC)c1OC	-5.0	.	97.0	97.0	.	.	.	.
NC1=NC(=O)/C(=C/c2cn(CCC(=O)O)nc2-c2ccc(Cl)cc2)S1	0.0	.	108.0	107.0	-10.2	.	.	.
Cc1cccc(N=C2NC(=O)/C(=C/C=C/c3ccco3)S2)c1	-2.0	-14.2	64.0*[inhibitor]	91.0	19.2	84.0	-14.0	94.0
c1cc(OCCCN2CCCCC2)ccc1CN1CCCCC1	33.0*	.	113.0	190.0*	.	139.0	31.0	106.0
COc1ccc(N2C(=O)/C(=C/c3ccc([N+](=O)[O-])cc3)N=C2C)c(OC)c1	6.0	-2.2	105.0	91.0	-0.7	.	.	.
Cc1nn(Cc2ccccc2)c(Cl)c1/C=N/NC(=O)c1cccnc1	-1.0	4.2	100.0	100.0	-6.6	.	.	.
C1CCC(C(CC2CCCCN2)C2CCCCC2)CC1 (centres undefined)	17.0	.	86.0	171.0*	-44.4	140.0	28.0	102.0
CCOc1cc(/C=N/N=C2/NC(=O)C(CC(=O)O)S2)ccc1OCc1ccccc1Cl (centres undefined)	-1.0	15.2	109.0	112.0	12.7	.	.	.
COc1ccc(CC(=O)NCc2n[nH]c(=S)n2-c2ccccc2OC)cc1	-5.0	16.1	98.0	94.0	-6.4	.	.	.
CSc1ccc(/C=C/C(=O)NC(=O)c2ccccc2O)cc1	1.0	10.3	128.0*	116.0	21.8	100.0	1.0	103.0
Cc1ccc2nc(=O)c(NNc3ccccc3)cnc2c1	-1.0	.	98.0	97.0	-17.9	.	.	.
CN(C)S(=O)(=O)c1cccc(NC(=O)c2cc(-c3cccs3)nn2-c2ccccc2)c1	0.0	.	142.0*	108.0	-9.3	98.0	-1.0	106.0
NCCSc1c(-c2ccccc2)[nH]c2ccccc12	25.0*	.	118.0	146.0*	-8.4	141.0	35.0	109.0
O=C(O)c1cc(N/N=C/c2ccc(OCc3ccccc3)cc2)ccc1Cl	134.0*	.	112.0	186.0*	38.7*	99.0	1.0	102.0
COC(=O)CCC(=O)OC1(C)C(=O)C2=CN(CCN3CCOCC3)C(c3ccc(OC)cc3)=CC2=C(Br)C1=O (centres undefined)	4.0	.	127.0	149.0*	.	100.0	0.0	100.0
CCOC(=O)CSc1nnc(Cn2nnc3ccccc32)n1-c1ccc(F)cc1	-2.0	7.5	100.0	93.0	.	.	.	.
CCOc1nc(N(C)C)nc(-n2nnc(C(C)=O)c2C)n1	7.0	-5.1	108.0	117.0	-7.0	.	.	.
Cc1ccccc1OCC(=O)Nc1ccc(S(=O)(=O)Nc2ccccn2)cc1	0.0	-6.9	136.0*	109.0	-4.5	96.0	1.0	100.0
CCOC(=O)c1c(NC(=O)C[n+]2ccc(Cc3ccccc3)cc2)sc(C)c1C	11.0	23.8	94.0	138.0*	-6.2	191.0	53.0	111.0
CCOC(=O)C1(CC2CCCCO2)CCN(C(=O)Nc2ccc(C)c(C)c2)CC1 (centres undefined)	-9.0	2.2	96.0	92.0	-6.4	.	.	.
O=C(O)CC/C(=C\c1ccccc1[N+](=O)[O-])c1nc2ccccc2s1	.	6.1	.	.	10.6	.	.	.
N/C(=N\O)c1ccccc1N1CCCCC1	7.0	.	105.0	105.0	-2.0	.	.	.
CC(C)c1ccc(NC(=O)C(c2ccc3c(c2)OCO3)N2CCN(C(=O)c3ccco3)CC2)cc1 (centres undefined)	0.0	-3.9	99.0	99.0	-1.5	.	.	.
